We go through 39 compounds from the antibiotic and cytotoxicity screens of Wong et al. (2023).

About 3,300 (8.5%) of roughly 39,000 compounds were called active. Shown is part of a subset that was picked to be rich in actives.

This assay deals with HepG2. Nature of the assay: cytotoxicity call (relative viability < 0.9). As to conditions: 10 µM.
Turning to `COc1ccc(NC(=O)Nc2ccc3c(c2)C(=O)N([C@H](C)CO)C[C@H](C)[C@@H](CN(C)S(=O)(=O)c2ccccc2)OCCCC[C@@H](C)O3)cc1`, the cytotoxicity call is “inactive”.
As for `COc1ccc(S(=O)(=O)N[C@@H]2CC[C@@H](CC(=O)N3CCN(c4ccccc4)CC3)O[C@@H]2CO)cc1`, the entry is “inactive”; as for `C[C@@H]1CCCCO[C@H](CN(C)C(=O)Nc2ccccc2)[C@H](C)CN([C@@H](C)CO)C(=O)c2cc(NS(=O)(=O)c3ccc(Cl)cc3)ccc2O1`, “inactive”; as for `COc1ccc(-c2cn(CCNC(=O)[C@@H](NS(=O)(=O)c3ccc(C)cc3)C(C)C)nn2)cc1OC`, “inactive”.
As for `C[C@@H]1CCCCO[C@H](CN(C)Cc2ccccc2)[C@H](C)CN([C@@H](C)CO)C(=O)c2cc(NC(=O)Nc3ccc(F)cc3)ccc2O1`, the entry is “active”.
The value for `COc1cccc(S(=O)(=O)Nc2ccc3c(c2)C(=O)N(C)C[C@H](OC)[C@H](C)CN(C(=O)Cc2cccnc2)[C@@H](C)CO3)c1` was “inactive”; that for `C[C@H]1CCCCO[C@H](CN(C)Cc2ccccc2)[C@@H](C)CN([C@@H](C)CO)C(=O)c2cc(NC(=O)NC3CCCCC3)ccc2O1` was “active”.
With `COc1cccc(S(=O)(=O)N[C@H]2C=C[C@H](CC(=O)NC3CCC3)O[C@H]2CO)c1`, the cytotoxicity call is “inactive”.
Consider `C[C@@H]1CCCCO[C@@H](CN(C)Cc2ccc(Cl)c(Cl)c2)[C@H](C)CN([C@H](C)CO)C(=O)c2cc(NC(=O)Nc3ccc(C(F)(F)F)cc3)ccc2O1`, for which the cytotoxicity call is “inactive”.
Turning to `C[C@H]1CCCCO[C@@H](CN(C)Cc2ccc(C(F)(F)F)cc2)[C@@H](C)CN([C@@H](C)CO)C(=O)c2cc(NC(=O)Nc3ccc(F)cc3)ccc2O1`, the cytotoxicity call was “active”.
As for `C[C@@H]1CN([C@H](C)CO)S(=O)(=O)c2ccc(C#Cc3ccncc3)cc2O[C@H]1CN(C)C(=O)c1ccncc1`, the entry is “active”; as for `O=C(Cc1ccccc1)Nc1ccccc1Sc1ccccc1`, “inactive”.
The value for `Cc1ccc(S[C@]2(C(=O)O)CC(=O)N(C3Cc4ccccc4C3)[C@@H]2c2ccc(CO)cc2I)cc1` was “inactive”.
The value for `COc1cccc(CN(C)C[C@H]2OCc3ccccc3-c3c(n(C)c4ccccc34)C(=O)N([C@@H](C)CO)C[C@H]2C)c1` was “active”; that for `COc1ccc([C@H]2CC=CC[C@H](C)Oc3ccccc3C(=O)N(C)[C@H](Cc3ccccc3)C(=O)N2)c(OC)c1` was “inactive”; that for `C[C@H](CO)N1C[C@H](C)[C@H](CN(C)Cc2ccc(C(=O)Nc3ccccc3N)cc2)Oc2ccc(NC(=O)Nc3ccccc3)cc2CC1=O` was “inactive”.
`C[C@@H]1CCCCO[C@@H](CN(C)C(=O)Cc2ccccc2)[C@@H](C)CN([C@H](C)CO)C(=O)c2cc(NC(=O)Nc3ccc4c(c3)OCO4)ccc2O1`: the cytotoxicity call is “inactive”.
As for `C[C@@H]1CN([C@H](C)CO)C(=O)c2cc(C#CCc3ccccc3)cnc2O[C@@H]1CN(C)C(=O)C1CCOCC1`, the entry is “inactive”.
As for `CN1C[C@]2(CCN(C(=O)c3cn(CCN4CCNCC4)nn3)C2)OC1=O`, the cytotoxicity call is “inactive”.
For `C[C@H](CO)N1C[C@H](C)[C@@H](CN(C)C(=O)Nc2ccc(F)cc2)Oc2c(NC(=O)c3ccc(-c4nccs4)cc3)cccc2C1=O`, the cytotoxicity call was “inactive”.
With `C[C@H](CO)N1C[C@H](C)[C@H](CN(C)Cc2ccc(Oc3ccccc3)cc2)Oc2ccc(NC(=O)Nc3ccccc3)cc2CC1=O`, the cytotoxicity call was “inactive”.
As for `Cc1ccc(CCSc2ccc(Cl)c(Cl)c2)cn1`, the entry is “active”; as for `C[C@@H]1CCCCO[C@H](CN(C)C(=O)Nc2cccc3ccccc23)[C@@H](C)CN([C@H](C)CO)C(=O)c2cc(NS(=O)(=O)c3cccs3)ccc2O1`, “inactive”; as for `C[C@@H]1CCCCO[C@@H](CN(C)S(=O)(=O)c2cccs2)[C@H](C)CN([C@@H](C)CO)C(=O)c2cc(NC(=O)Nc3cccc4ccccc34)ccc2O1`, “inactive”.
`COc1ccc(S(=O)(=O)Nc2ccc3c(c2)CC(=O)N([C@H](C)CO)C[C@H](C)[C@@H](CN(C)C(=O)Nc2c(C)noc2C)O3)cc1`: the cytotoxicity call was “inactive”.
`C[C@@H]1CCCCO[C@@H](CN(C)S(=O)(=O)c2ccc(F)cc2)[C@@H](C)CN([C@H](C)CO)C(=O)c2cc(NC(=O)Nc3ccc(F)cc3)ccc2O1`: the cytotoxicity call is “inactive”.
In the case of `CC(C)N1CCN(c2ccc(OCC3COC(Cn4cncn4)(c4ccc(Cl)cc4Cl)O3)cc2)CC1` (centres undefined), the cytotoxicity call was “inactive”.
The value for `COCC#Cc1cnc2c(c1)C(=O)N([C@H](C)CO)C[C@H](C)[C@H](CN(C)C(=O)CN1CCOCC1)O2` was “inactive”; that for `CC(C)Sc1n[nH]c(=O)[nH]c1=O` was “inactive”; that for `COc1ccc(NC(=O)Nc2cccc3c2O[C@@H](CN(C)Cc2ccc(-c4ccccc4)cc2)[C@H](C)CN([C@@H](C)CO)C3=O)cc1` was “inactive”.
As for `CCCc1cc(=O)nc(SCC(N)=O)[nH]1`, the entry is “inactive”; as for `C[C@@H]1CN([C@H](C)CO)C(=O)Cc2cc(NC(=O)NC3CCCCC3)ccc2O[C@H]1CN(C)Cc1ccc(-c2ccccc2)cc1`, “active”; as for `Cc1ccc(S(=O)(=O)N(C)C[C@H]2Oc3ccc(NC(=O)CCN4CCOCC4)cc3C(=O)N([C@@H](C)CO)C[C@@H]2C)cc1`, “active”.
As for `CC(C)OC[C@H]1Cn2c(nc3c2c(=O)n(C)c(=O)n3C)O1`, the entry is “inactive”; as for `COc1ccc([Si](C)(C)[C@H]2[C@H](CCO)O[C@@]3(C(=O)N(Cc4cccc(N(C=O)c5ccccc5)c4)c4ccccc43)[C@@H]2C)cc1`, “active”.
Take `C[C@@H]1CN([C@H](C)CO)C(=O)c2cc(NC(=O)Nc3ccc(C(F)(F)F)cc3)ccc2O[C@@H]1CN(C)S(=O)(=O)c1ccc(Cl)cc1`: the cytotoxicity call was “active”.
Consider `C[C@@H]1CN([C@@H](C)CO)C(=O)c2cc(NC(=O)Nc3cccc4ccccc34)ccc2O[C@H]1CN(C)Cc1ccc2c(c1)OCO2`, for which the cytotoxicity call is “inactive”.
On to `CC(C)NC(=O)N(C)C[C@H]1Oc2ccc(NS(=O)(=O)c3ccc(F)cc3)cc2CC(=O)N([C@@H](C)CO)C[C@@H]1C`, for which the cytotoxicity call was “inactive”.
As for `CCN(CC)CCCC(C)Nc1c2ccc(Cl)cc2nc2ccc(OC)cc12.Cl.Cl` (centres undefined), the entry is “active”.
